Results from paper PMC9911399, “Two distinct binding modes provide the RNA-binding protein RbFox with extraordinary sequence specificity”.
Numbering of substitutions follows the chain as printed; changes in the protein carry UniProt numbers. The full ranking holds about 16,000 sequences; the median of “ka relative to ugcaugu” is about 0.0091, and the highest 2% start at about 0.032. The sample holds the highest values, similar sequences and a random draw of the others, so the mix is not that of the screen.

T1: RBFOX1 RRM (Homo sapiens, UniProt Q9NWB1 109-208)
T1 sequence: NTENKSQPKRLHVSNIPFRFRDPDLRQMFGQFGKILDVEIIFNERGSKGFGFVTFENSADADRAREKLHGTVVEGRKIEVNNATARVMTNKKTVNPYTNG

B1: AGCAGGG (DNA:RNA)
RNA: GGGAGACCGGAAUUCAGAUUGUCCAGCAGGGUUAAAUCCCGUCGUAGCCACCA
DNA 1: CAATCTGAATTCCGGTCTCCC
DNA 2: TGGTGGCTACGACGGGATT
B2: UGAGGUG (DNA:RNA)
RNA: B1 RNA with A25U, C27A, A28G, G30U
DNA 1: CAATCTGAATTCCGGTCTCCC
DNA 2: TGGTGGCTACGACGGGATT
B3: UCCGUAG (DNA:RNA)
RNA: B1 RNA with A25U, G26C, A28G, G29U, G30A
DNA 1: CAATCTGAATTCCGGTCTCCC
DNA 2: TGGTGGCTACGACGGGATT
B4: CGUAUGC (DNA:RNA)
RNA: B1 RNA with A25C, C27U, G29U, G31C
DNA 1: CAATCTGAATTCCGGTCTCCC
DNA 2: TGGTGGCTACGACGGGATT
B5: UGUAUUG (DNA:RNA)
RNA: B1 RNA with A25U, C27U, G29U, G30U
DNA 1: CAATCTGAATTCCGGTCTCCC
DNA 2: TGGTGGCTACGACGGGATT
B6: UGUAUGC (DNA:RNA)
RNA: B1 RNA with A25U, C27U, G29U, G31C
DNA 1: CAATCTGAATTCCGGTCTCCC
DNA 2: TGGTGGCTACGACGGGATT
B7: UUCUGCU (DNA:RNA)
RNA: B1 RNA with A25U, G26U, A28U, G30C, G31U
DNA 1: CAATCTGAATTCCGGTCTCCC
DNA 2: TGGTGGCTACGACGGGATT
B8: UGUAACC (DNA:RNA)
RNA: B1 RNA with A25U, C27U, G29A, G30C, G31C
DNA 1: CAATCTGAATTCCGGTCTCCC
DNA 2: TGGTGGCTACGACGGGATT
B9: AGGCGUG (DNA:RNA)
RNA: B1 RNA with C27G, A28C, G30U
DNA 1: CAATCTGAATTCCGGTCTCCC
DNA 2: TGGTGGCTACGACGGGATT
B10: ACCCAGU (DNA:RNA)
RNA: B1 RNA with G26C, A28C, G29A, G31U
DNA 1: CAATCTGAATTCCGGTCTCCC
DNA 2: TGGTGGCTACGACGGGATT
B11: GCAUGUC (DNA:RNA)
RNA: B1 RNA with A25G, G26C, C27A, A28U, G30U, G31C
DNA 1: CAATCTGAATTCCGGTCTCCC
DNA 2: TGGTGGCTACGACGGGATT
B12: GCAUGUG (DNA:RNA)
RNA: B1 RNA with A25G, G26C, C27A, A28U, G30U
DNA 1: CAATCTGAATTCCGGTCTCCC
DNA 2: TGGTGGCTACGACGGGATT
B13: GCGCAUG (DNA:RNA)
RNA: B1 RNA with A25G, G26C, C27G, A28C, G29A, G30U
DNA 1: CAATCTGAATTCCGGTCTCCC
DNA 2: TGGTGGCTACGACGGGATT
B14: GCGCAUC (DNA:RNA)
RNA: GGGAGACCGGAAUUCAGAUUGUCCGCGCAUCUUAAAUCCCGUCGUAGCCACCA
DNA 1: CAATCTGAATTCCGGTCTCCC
DNA 2: TGGTGGCTACGACGGGATT
B15: GCACAUG (DNA:RNA)
RNA: B14 RNA with G27A, C31G
DNA 1: CAATCTGAATTCCGGTCTCCC
DNA 2: TGGTGGCTACGACGGGATT
B16: AUGUGUG (DNA:RNA)
RNA: B1 RNA with G26U, C27G, A28U, G30U
DNA 1: CAATCTGAATTCCGGTCTCCC
DNA 2: TGGTGGCTACGACGGGATT
B17: GUCCGUC (DNA:RNA)
RNA: B14 RNA with C26U, G27C, A29G
DNA 1: CAATCTGAATTCCGGTCTCCC
DNA 2: TGGTGGCTACGACGGGATT
B18: GCGCGCA (DNA:RNA)
RNA: B14 RNA with A29G, U30C, C31A
DNA 1: CAATCTGAATTCCGGTCTCCC
DNA 2: TGGTGGCTACGACGGGATT
B19: GCAUAUG (DNA:RNA)
RNA: B14 RNA with G27A, C28U, C31G
DNA 1: CAATCTGAATTCCGGTCTCCC
DNA 2: TGGTGGCTACGACGGGATT
B20: CAAUGUA (DNA:RNA)
RNA: B1 RNA with A25C, G26A, C27A, A28U, G30U, G31A
DNA 1: CAATCTGAATTCCGGTCTCCC
DNA 2: TGGTGGCTACGACGGGATT
B21: CUCAACC (DNA:RNA)
RNA: B1 RNA with A25C, G26U, G29A, G30C, G31C
DNA 1: CAATCTGAATTCCGGTCTCCC
DNA 2: TGGTGGCTACGACGGGATT
B22: GAUGAAG (DNA:RNA)
RNA: B14 RNA with C26A, G27U, C28G, U30A, C31G
DNA 1: CAATCTGAATTCCGGTCTCCC
DNA 2: TGGTGGCTACGACGGGATT
B23: ACGCGCU (DNA:RNA)
RNA: B14 RNA with G25A, A29G, U30C, C31U
DNA 1: CAATCTGAATTCCGGTCTCCC
DNA 2: TGGTGGCTACGACGGGATT
B24: GAGAGCU (DNA:RNA)
RNA: B1 RNA with A25G, G26A, C27G, G30C, G31U
DNA 1: CAATCTGAATTCCGGTCTCCC
DNA 2: TGGTGGCTACGACGGGATT
B25: ACGUGAA (DNA:RNA)
RNA: B1 RNA with G26C, C27G, A28U, G30A, G31A
DNA 1: CAATCTGAATTCCGGTCTCCC
DNA 2: TGGTGGCTACGACGGGATT
B26: CGUCAAG (DNA:RNA)
RNA: B1 RNA with A25C, C27U, A28C, G29A, G30A
DNA 1: CAATCTGAATTCCGGTCTCCC
DNA 2: TGGTGGCTACGACGGGATT
B27: CCUGCAA (DNA:RNA)
RNA: B14 RNA with G25C, G27U, C28G, A29C, U30A, C31A
DNA 1: CAATCTGAATTCCGGTCTCCC
DNA 2: TGGTGGCTACGACGGGATT
B28: UGAAAUG (DNA:RNA)
RNA: B1 RNA with A25U, C27A, G29A, G30U
DNA 1: CAATCTGAATTCCGGTCTCCC
DNA 2: TGGTGGCTACGACGGGATT
B29: UGAUUGU (DNA:RNA)
RNA: B1 RNA with A25U, C27A, A28U, G29U, G31U
DNA 1: CAATCTGAATTCCGGTCTCCC
DNA 2: TGGTGGCTACGACGGGATT
B30: CUGAAUG (DNA:RNA)
RNA: B14 RNA with G25C, C26U, C28A, C31G
DNA 1: CAATCTGAATTCCGGTCTCCC
DNA 2: TGGTGGCTACGACGGGATT
B31: CCCUGAA (DNA:RNA)
RNA: B1 RNA with A25C, G26C, A28U, G30A, G31A
DNA 1: CAATCTGAATTCCGGTCTCCC
DNA 2: TGGTGGCTACGACGGGATT
B32: CUGAAUC (DNA:RNA)
RNA: B14 RNA with G25C, C26U, C28A
DNA 1: CAATCTGAATTCCGGTCTCCC
DNA 2: TGGTGGCTACGACGGGATT
B33: UGAAUGU (DNA:RNA)
RNA: B1 RNA with A25U, C27A, G29U, G31U
DNA 1: CAATCTGAATTCCGGTCTCCC
DNA 2: TGGTGGCTACGACGGGATT

Each binder was assayed against T1, RBFOX1 RRM (assay: EMSA; HiTS-Eq, 1 nM pool, 10 min; buffer printed only for the single-RNA assays: 10 mM Tris pH 7.5, 150 mM NaCl, 3.4 mM EDTA, 0.001% NP-40, 30 C). Conditions: tags: His6 N-terminal (pET28a); label: 5' 32P.
Procedure, shortened: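 Purified RbFox RRM (wild type or mutant) was equilibrated for 10 min in 50 µL with 1 nM of a 5′-radiolabelled pool of RNA with 7 randomized nucleotides, its flanks annealed to DNA oligonucleotides, across increasing protein concentrations. Free RNA was separated by 8% native PAGE, excised, reverse-transcribed, PCR-barcoded and sequenced on an Illumina HiSeq 2500. Relative association constants came from read-count changes of each variant against the control reaction, normalised to the cognate motif.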
For B1, the binding signal was 0.0126 KA relative to UGCAUGU. With B2 the binding signal was 0.0201 KA relative to UGCAUGU. In the case of B3, the binding signal is reported as 0.00757 KA relative to UGCAUGU. With B4 the binding signal was 0.014 KA relative to UGCAUGU. For B5, the binding signal was 0.0262 KA relative to UGCAUGU. In the case of B6, the binding signal is reported as 0.0374 KA relative to UGCAUGU. For B7, the binding signal was 0.0203 KA relative to UGCAUGU. With B8 the binding signal was 0.00753 KA relative to UGCAUGU. B9 was tested, and the binding signal was 0.0157 KA relative to UGCAUGU. For B10, the binding signal was 0.00233 KA relative to UGCAUGU. For B11, the binding signal was 0.689 KA relative to UGCAUGU. For B12, the binding signal was 0.8 KA relative to UGCAUGU. With B13 the binding signal was 0.843 KA relative to UGCAUGU. B14 was tested, and the binding signal was 0.0246 KA relative to UGCAUGU. In the case of B15, the binding signal is reported as 0.0141 KA relative to UGCAUGU. For B16, the binding signal was 0.0208 KA relative to UGCAUGU. With B17 the binding signal was 0.0149 KA relative to UGCAUGU. For B18, the binding signal was 0.0238 KA relative to UGCAUGU. With B19 the binding signal was 0.00982 KA relative to UGCAUGU. For B20, the binding signal was 0.00174 KA relative to UGCAUGU. B21 was tested, and the binding signal was 0.000946 KA relative to UGCAUGU. In the case of B22, the binding signal is reported as 0.0183 KA relative to UGCAUGU. B23 was tested, and the binding signal was 0.00889 KA relative to UGCAUGU. B24 was tested, and the binding signal was 0.016 KA relative to UGCAUGU. With B25 the binding signal was 0.00505 KA relative to UGCAUGU. B26 was tested, and the binding signal was 0.0065 KA relative to UGCAUGU. With B27 the binding signal was 0.00899 KA relative to UGCAUGU. For B28, the binding signal was 0.0128 KA relative to UGCAUGU. In the case of B29, the binding signal is reported as 0.0253 KA relative to UGCAUGU. B30 was tested, and the binding signal was 0.0348 KA relative to UGCAUGU. B31 was tested, and the binding signal was 0.00426 KA relative to UGCAUGU. B32 was tested, and the binding signal was 0.00905 KA relative to UGCAUGU. B33 was tested, and the binding signal was 0.0386 KA relative to UGCAUGU.
